Each structure is given as a SMILES string. This is part of a sample that, as a whole, favours compounds with a hit. Of some 83,000 tested, about 20% had one in any assay.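 Testing used 96-well plates and a 48-hour single-concentration exposure. Example: -40 means 40% of the starting cells died.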 Active and inactive are the calls of the source.

The subject of this test is HCT-15 colon. The test can be described thus: NCI-60 one-dose screen, 48 h (100 = growth as untreated, 0 = no growth, -100 = all killed). The conditions noted are these: 10 µM unless noted. As for the experimental part: Growth inhibition of the HCT-15 human tumor cell line is measured as a screen for anti-cancer activity. Cells are grown in 96 well plates and exposed to the test compound for 48 hours. Compounds are tested at a single concentration, which is 10^-5 M for most compounds. The reported endpoint is percent growth (GI% or GIPRCNT), where numbers from 0 - 100% represent growth inhibition, and numbers from -100% - 0 represent cell death. For example, a value of 40 represents 60% growth inhibition. A value of 0 means no net growth occurred over the course of the experiment. A value of -40 indicates 40% of cells at the beginning of the experiment died by the end of the experiment. A value of -100 means all cells are dead at the end of the experiment.
NCI-60 Human Tumor Cell Lines Screen was performed using the standard one-dose NCI protocol, which is described in more detail at https://dtp.cancer.gov/discovery_development/nci-60/default.htm.
Compounds with GIPRCNT values below 10 were considered active. Activity score was based on GIPRCNT using the following formula: […]
Score is 0 for GIPRCNT values of 100 or above, 50 for GIPRCNT values of 0, and 100 for GIPRCNT values of -100.
For the compound `CCOC(=O)c1c(NC(=O)c2ccc(OC)cc2)sc2c(CN(C)C)c(O)ccc12`, the growth was 52.5% (inactive).

For the compound `Cc1cc(C(=O)Nc2cc(Nc3ncccc3-c3ncnc4nc[nH]c34)ccc2F)cc(C(F)(F)F)c1`, the growth was 60.1% (inactive). As to `COc1ccc(-c2oc(=O)ccc2-c2cc(OC)c(OC)c(OC)c2)cc1O`, the growth is 27.1% (inactive). In the case of `C=NNc1ccccc1`, the growth was 87.4% (inactive). To `O=C(CCl)Nc1ccc2c(Nc3cc(O)ccc3Cl)ncnc2c1` belongs -81.3% (active); to `Cn1cc(/C=C2/C(=O)Nc3ccccc32)c2ccccc21`, 72.9% (inactive); to `Cc1ncc(C(=O)Nc2ccc(CN3CCN(C)CC3)c(C(F)(F)F)c2)cc1C#Cc1cnc(N)c2cnccc12`, 6.59% (active). To `CS(=O)(=O)Nc1cncc(-c2ccc3ncnc(Nc4ccc(F)c(Cl)c4)c3c2)c1` belongs 51.1% (inactive); to `O=C(/C=C/c1ccccc1)Nc1ncc(Cc2ccccc2)s1`, 14.2% (inactive); to `CN1CCN(CCOc2ccc(-c3cnc4c(-c5ccc(C(F)(F)F)cc5)cnn4c3)cc2)CC1`, -33.6% (active). To `O=C1NC(=C(Cl)Cl)/C(=N/S(=O)(=O)N2CCCCC2)N1` belongs -79% (active). For `Nc1c(C(=O)O)cc(Cl)cc1[N+](=O)[O-]`, the growth is 104% (inactive). With `CCOC(=O)c1c(-c2ccccc2)n2c(=O)cc(C)c3c(O)c(O)cc1c32`, the growth was 28.8% (inactive).

`O=C(Nc1cccc(NC(=O)C2CCCCC2)c1)c1ccccn1`: the growth is 100% (inactive). To `N=c1c2c(=N)n3c(nc2nc2n1-c1ccccc1Sc1ccccc1-2)sc1cc(Cl)ccc13` belongs 15.7% (inactive). Regarding `COc1ccc2c(c1)c(-c1cc(-c3cn(C)c4ccc(OC)cc34)on1)cn2C`, the growth is 98.6% (inactive). In the case of `CCCCCn1sc(=O)n(Cc2ccc(CNC(=O)OCc3ccc4c(Cl)cc(Cl)c(O)c4n3)cc2)c1=O`, the growth is 17.1% (inactive). To `CCCC(O)Cn1ncc(C(=O)OCC)c1NC(=O)NCc1cccc(F)c1` (stereo not given) belongs 99.7% (inactive); to `C[C@H]1[C@H](C)CC[C@]2(C(=O)O)CC[C@]3(C)C(=CC[C@@H]4[C@@]5(C)C[C@@H](Cc6cn([C@@H]7O[C@H](CO)[C@@H](O)[C@H](O)[C@H]7O)nn6)[C@H](O)C(C)(C)[C@@H]5CC[C@]43C)[C@H]12`, 102% (inactive); to `Nc1ccc([N+](=O)[O-])cc1N=C/C=C/c1ccccc1`, 42.9% (inactive). Take `COC(=O)/C(CCC=C(C)C)=C1\[C@@H](OC(C)=O)C[C@@]2(C)[C@H]1CC(=O)[C@H]1[C@@]3(C)CCC(N4CCCC4)[C@@H](C)[C@@H]3CC[C@@]12C` (stereo not given in full): the growth was 73.4% (inactive). To `CN(CCC#N)c1ccc(/C=C2\NC(=O)NC2=O)cc1` belongs 104% (inactive); to `Cc1cccc(-n2c(C)nc3ccc(N4CCCNC4=O)cc3c2=O)c1`, 113% (inactive). With `COc1ccc(C2C(C#N)=C(N)Oc3c2sc2c(Br)cccc32)cc1` (stereo not given) the figure was 19.1% (inactive); with `O=C(CSc1nc2ccc([N+](=O)[O-])cc2[nH]1)Nc1cccc([N+](=O)[O-])c1`, 54.4% (inactive). To `Cc1ccc(-c2nc(C(Cl)Cl)nc3cc(C)nn23)cc1` belongs -2.36% (active); to `COc1ccc(C2=NN(C(C)=O)C(c3ccc(Oc4ccnc5cc(Cl)ccc45)c(OC)c3)C2)cc1` (stereo not given), 90.6% (inactive); to `Nc1c(C(=O)Nc2cccc3ncccc23)sc2nc3c(cc12)C(=O)CCC3`, 52.9% (inactive).

Consider `Cc1c(Cl)cccc1C(=O)Nc1nc2c(s1)CN(C(=O)Nc1cccc(C(F)(F)F)c1)CC2`, for which the growth is 11.8% (inactive). With `O=C1C(Cl)=C(NCCN2CCOCC2)C(=O)c2ncccc21` the figure was -38% (active). With `O=C(/C=C/c1cccc(Cl)c1)c1cccc(OCCCCOc2cccc(C(=O)/C=C/c3cccc(Cl)c3)c2)c1` the figure was 83.6% (inactive); with `Oc1c(Cl)cc(Cl)c2ccc(Cn3cc(-c4cccc(C(F)(F)F)c4)nn3)nc12`, 40.5% (inactive); with `CCCCCCCCCCCCCCCCCCOc1ccccc1CC(=O)OCC[N+]1(C)CCOCC1`, 90% (inactive).

Take `COC(=O)c1c2c(c(C)[n+]([O-])c1C)C(=O)C=CC2=O`: the growth is -64.8% (active). With `CCOC(=O)N1CCN(S(=O)(=O)c2oc(-c3ccc(Cl)cc3)nc2C#N)CC1` the figure was -8.32% (active). With `Cn1cc(-c2csc(-c3cn(C(=O)OC(C)(C)C)c4ccccc34)n2)c2ccnc(Cl)c21` the figure was 39.1% (inactive).

Consider `CCOC(=O)c1c2c(n3c1NCC3)-c1ccccc1C2=O`, for which the growth was 99.3% (inactive).

Consider `C#CC#CC#CC#CC#CC#CC#CC#CC[C@H]1OC[C@H](COC(=O)O[C@@H](C(=O)O[C@H]2C[C@@]3(O)[C@@H](OC(=O)c4ccccc4)[C@@H]4[C@]5(OC(C)=O)CO[C@@H]5C[C@H](O)[C@@]4(C)C(=O)[C@H](OC(C)=O)C(=C2C)C3(C)C)[C@@H](NC(=O)c2ccccc2)c2ccccc2)O1`, for which the growth was 99.5% (inactive). To `OC(c1ccccc1)(c1ccccc1)c1ccccc1-c1ccccc1` belongs 90.7% (inactive); to `COc1cccc(/C=C/C(=O)c2cc3c(N)c(C(=O)Nc4ccccc4C)sc3nc2C)c1`, 8.29% (active).

The values are drawn from PubChem BioAssay (NCI).
